Screening results: PubChem, National Center for Advancing Translational Sciences (NCATS)
Compounds with a hit are over-represented: about 1.3% of the library has one in this group of screens.
AMA1 RON2 block: inhibitors of Plasmodium falciparum AMA1-RON2 interaction; AlphaScreen AMA1-biotinylated RON2 peptide binding; Potency, µM (doses to about 58.2 µM), for the others: at the top dose activity change, negative = inhibition, most hits filed as inhibitors; 360,000 tested, 0.2% active;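 also: 0% = vehicle wells and -100% = peptide control; nearly all actives have a fitted effect of over 45% in size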
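AMA1 (3D7) with his tag at 25 nM final met compounds first, then biotinylated RON2 peptide at 25 nM; detection used donor plus acceptor beads, 10 µg/mL apiece, read by AlphaScreen after 30 min at room temperature.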
AmpC inh no detg: inhibitors of E. coli AmpC beta-lactamase without detergent. P00811. AmpC nitrocefin hydrolysis, absorbance 480 nm, 0.0001% Triton. Potency, µM (titrated, usually from 57.1 µM), inactives show at the top dose activity change, negative = inhibition, most hits filed as inhibitors. 330,000 tested, 0.52% active. AID 485341;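 also: plate controls were no compound for no effect and no enzyme for full effect; nearly all actives have a fitted effect of over 20% in size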
Target sequence (P00811 whole entry, looked up): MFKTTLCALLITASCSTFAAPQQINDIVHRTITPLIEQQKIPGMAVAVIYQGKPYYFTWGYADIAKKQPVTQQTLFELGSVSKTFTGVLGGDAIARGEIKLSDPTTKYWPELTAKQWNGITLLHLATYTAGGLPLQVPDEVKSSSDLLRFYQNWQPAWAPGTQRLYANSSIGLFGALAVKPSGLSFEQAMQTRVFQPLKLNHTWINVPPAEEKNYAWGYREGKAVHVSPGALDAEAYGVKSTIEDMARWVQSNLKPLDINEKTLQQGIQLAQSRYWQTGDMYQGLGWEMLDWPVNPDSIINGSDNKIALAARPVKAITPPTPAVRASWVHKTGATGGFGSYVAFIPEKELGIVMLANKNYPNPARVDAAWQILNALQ
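AmpC (5.3 nM in the dispensed reagent) in 20 mM phosphate pH 7.0 with 0.01% (detergent screen) or 0.0001% Triton X-100 was preincubated with compounds for 15 min at room temperature. Nitrocefin was then added from an 800 uM solution, and hydrolysis was followed at 480 nm.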
AmpC detergent: blocks E. coli AmpC beta-lactamase in detergent assay; P00811; AmpC hydrolysis of nitrocefin, absorbance 480 nm, 0.01% Triton; Potency, µM (titrated, usually from 114 µM), for inactives: at the highest dose activity change, negative = inhibition, most hits filed as inhibitors; 370,000 tested, 0.041% active; AID 485294;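 also: 0% = no-compound wells and -100% = no-enzyme wells; nearly all actives have a fitted effect of over 25% in size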
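20 mM phosphate pH 7.0 + 0.01% (detergent screen) or 0.0001% Triton X-100; 5.3 nM AmpC reagent; cpd preinc 15 min RT; nitrocefin (800 uM stock) to start; A480 q20 s × 4 min; Activity was normalised to no-enzyme and no-compound control wells.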
LmPK inhibitor: blocks Leishmania mexicana pyruvate kinase activity; Potency, µM (highest dose often 57.5 µM), without a hit: at the highest dose activity change, negative = inhibition, hits mostly inhibitors; 290,000 tested, 0.37% active; Q27686; purified LmPK, Kinase-Glo ATP luminescence, 1 h; AID 1721
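Pyruvate kinase activity monitored as ATP production (luciferase luminescence). Conditions: 0.1 nM enzyme, 0.5 mM PEP, 0.1 mM ADP, 1 h, RT; normalized against uninhibited and no-enzyme wells.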
FBPA Giardia inh: blocks Giardia fructose-bisphosphate aldolase activity; A8B2U2; purified Giardia FBPA; Potency, µM (doses to about 59.6 µM), for inactives: top-dose activity, negative = inhibition, actives largely listed as inhibitors; 290,000 tested, 0.71% active; also: nearly all actives have a fitted effect of over 55% in size
Target sequence (A8B2U2 whole entry, looked up): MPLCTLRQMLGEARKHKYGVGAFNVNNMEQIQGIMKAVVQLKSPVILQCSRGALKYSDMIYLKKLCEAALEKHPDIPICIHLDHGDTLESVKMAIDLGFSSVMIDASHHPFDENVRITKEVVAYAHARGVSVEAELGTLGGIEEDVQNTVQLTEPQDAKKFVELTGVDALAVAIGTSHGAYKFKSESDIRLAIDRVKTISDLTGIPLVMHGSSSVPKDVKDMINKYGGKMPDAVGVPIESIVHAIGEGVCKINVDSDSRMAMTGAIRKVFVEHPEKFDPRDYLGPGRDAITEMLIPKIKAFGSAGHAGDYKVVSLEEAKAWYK
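Giardia FBPA (40 nM reagent) was preincubated 10 min at RT with compound (up to 57.5 uM final), then substrate plus GAPDH/TPI/NAD/arsenate coupling system with diaphorase/resazurin was added; resorufin fluorescence (525/598 nm) was read after 20 min.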
An asterisk follows results filed as active; [ ] = another dose, or the depositor's remark. Calls follow the shape of the dose curve; as a rule, active = well fitted curve in the direction sought with a large enough effect; inconclusive = small, poorly fitted or top-dose-only effect, or another doubt; inactive = no such curve, though single readings can be large; an effect the other way counts as inactive or inconclusive. Unless noted, % is scaled to controls: 0 for no effect and ±100 for the full control effect; potency is read from the fitted curve at half-maximal effect.

For CCN(CC)c1ccc(-c2n[nH]c(=S)n2-c2ccccc2C)cc1 the results were AMA1 RON2 block 71%, AmpC inh no detg -6%, AmpC detergent -5%, LmPK inhibitor -4% and FBPA Giardia inh 9%.
CC(Sc1cccc[n+]1[O-])C(=O)Nc1cccc([N+](=O)[O-])c1 (configuration not stated) was read as AMA1 RON2 block 48%, AmpC inh no detg -18%, AmpC detergent inconclusive, LmPK inhibitor 7% and FBPA Giardia inh 0%.
Screening CCOC(=O)N1CCC(NC(=O)C2CCCN(C(=O)c3cc4sccc4n3C)C2)CC1 (configuration not stated) returned AMA1 RON2 block 9%, AmpC inh no detg 0.56µM*, AmpC detergent -13%, LmPK inhibitor 3% and FBPA Giardia inh 3%.
`Cc1ccc(S(=O)(=O)N2CCC(C(=O)Nc3ccccc3N3CCCCC3)CC2)cc1` gave AMA1 RON2 block -8%, AmpC inh no detg -19%, AmpC detergent 32µM*, LmPK inhibitor -3% and FBPA Giardia inh 3%.
`N=C1C(c2nc3ccccc3s2)=C(O)CN1NC(=O)c1c[nH]c2ccccc12` gave AMA1 RON2 block -16%, AmpC inh no detg 16µM*, AmpC detergent 0%, LmPK inhibitor 1% and FBPA Giardia inh 1%.
For C=CCN=C1NN=C(c2ccc3c(c2)OCCO3)CS1 the results were AMA1 RON2 block 12%, AmpC inh no detg -22%[11.4 µM], AmpC detergent inconclusive, LmPK inhibitor 10µM* and FBPA Giardia inh -24%.
`Cc1cccc2sc(NNC(=O)c3ccc(S(=O)(=O)N4CCc5ccccc5C4)cc3)nc12` gave AMA1 RON2 block 36%, AmpC inh no detg 14µM*, AmpC detergent -9%, LmPK inhibitor -2% and FBPA Giardia inh inconclusive.
For Cc1ccc(O)c(N=Cc2ccc(C)s2)c1 the results were AMA1 RON2 block 7%, AmpC inh no detg -29%, AmpC detergent 0%, LmPK inhibitor -4% and FBPA Giardia inh inconclusive.
`COc1ccc2oc(=O)c(/C(C)=N/Nc3nc(-c4cc(C)ccc4C)cs3)cc2c1` gave AMA1 RON2 block 31%, AmpC inh no detg -48%, AmpC detergent -11%, LmPK inhibitor -2% and FBPA Giardia inh 3%.
For O=C(Nc1ccc(NC(=O)c2ccccn2)cc1)C(=O)Nc1ccc2c(c1)OCCO2 the results were AMA1 RON2 block -2%, AmpC inh no detg 1%, AmpC detergent 10%, LmPK inhibitor -11% and FBPA Giardia inh 16%.
Screening COc1cccc(-c2nc(SCc3cc(=O)c4ccc(C)c(C)c4[nH]3)n[nH]2)c1 returned AmpC detergent 18%.
Screening CN(Cc1nc(-c2cccs2)no1)CC1COCCO1 (configuration not stated) returned AMA1 RON2 block 11%, AmpC inh no detg 5%, AmpC detergent 6%, LmPK inhibitor 7% and FBPA Giardia inh 5%.
`Cc1ccc(-c2nc3ccccc3c(=O)n2CCN2CCOCC2)cc1` gave AMA1 RON2 block 5%, AmpC inh no detg 2.2µM*, AmpC detergent 0%, LmPK inhibitor -1% and FBPA Giardia inh -3%.
For CCCNC(=O)N(C)C[C@@H]1Oc2ncc(-c3ccncc3)cc2C(=O)N([C@H](C)CO)C[C@@H]1C the results were AMA1 RON2 block -15%.
For O=C1c2ccccc2C(c2nc3ccccc3[nH]2)N1c1ccccn1 (configuration not stated) the results were AMA1 RON2 block 7%.
`Cc1ccc(C(=O)/C=C/Nc2ccccc2C(N)=O)o1` gave AMA1 RON2 block 2%, AmpC detergent 0%, LmPK inhibitor -27% and FBPA Giardia inh -12%.
Screening Cc1cccc(N/C=C/C(=O)c2cccs2)c1C returned AMA1 RON2 block -7%, AmpC inh no detg -30%, AmpC detergent -2%, LmPK inhibitor 16µM* and FBPA Giardia inh -4%.
Screening Cc1cc(-c2ccccc2)nc(-c2ccccc2)c1C returned AMA1 RON2 block 10%, AmpC inh no detg -29%, AmpC detergent -3%, LmPK inhibitor 7.1µM* and FBPA Giardia inh -26%.
CC1(C)CC(=O)C2=C(C1)OC(N)=C(C#N)C2Cc1ccccc1 (configuration not stated) was read as AMA1 RON2 block 2%, AmpC inh no detg 0.32µM*, AmpC detergent -3%, LmPK inhibitor -1% and FBPA Giardia inh 0%.
For Cc1ccc(NC(=S)Nc2ccc3nc(-c4ccccn4)c(-c4ccccn4)nc3c2)cc1C the results were AMA1 RON2 block -5%, AmpC inh no detg -11%, AmpC detergent inconclusive, LmPK inhibitor 2% and FBPA Giardia inh 1.3µM*.
CCN(CCO)c1ccc(NC(=S)Nc2cccc(S(=O)(=O)N(C)C)c2)cc1 was read as AMA1 RON2 block -7%, AmpC inh no detg -22%, AmpC detergent -9%, LmPK inhibitor -9% and FBPA Giardia inh 7.9µM*.
`CCCN(C(=O)/C=C/c1ccc(S(=O)(=O)N(CC)CC)cc1)C1CCS(=O)(=O)C1` (configuration not stated) gave AMA1 RON2 block -3%[11.6 µM] and AmpC inh no detg 45%.
COC(=O)[C@]12CCCCC=C1N(Cc1ccc3c(c1)OCO3)C(=O)[C@H](CC(=O)NCc1ccc(OC)c(OC)c1)C2 was read as AMA1 RON2 block -3%.
`C=CCNc1nc(C(=O)OCC(=O)c2ccc(C)c([N+](=O)[O-])c2)cs1` gave AMA1 RON2 block 33%, AmpC inh no detg 20µM*, AmpC detergent 2% and LmPK inhibitor 0%.
`CC(=O)NC(CCS(C)(=O)=O)C(=O)Nc1cccc2ccccc12` (configuration not stated) gave AMA1 RON2 block -3%, AmpC inh no detg 4.5µM*, AmpC detergent inconclusive, LmPK inhibitor -1% and FBPA Giardia inh -20%.
CC(=O)c1cc(-c2ccccc2)n(CC(=O)Nc2cccc(C)c2C)c1C was read as AMA1 RON2 block 16%, AmpC inh no detg -25%, AmpC detergent -8%, LmPK inhibitor 4% and FBPA Giardia inh 0%.
For O=C(NCC1CC1)c1ccc2c3n(nc2c1)-c1ccccc1CO3 the results were AMA1 RON2 block -6%, AmpC inh no detg -9%, AmpC detergent 1%, LmPK inhibitor 14µM* and FBPA Giardia inh -4%.
CCC(C)Nc1c([N+](=O)[O-])cc(C)cc1[N+](=O)[O-] (configuration not stated) was read as AMA1 RON2 block 16µM*, AmpC inh no detg -23%, AmpC detergent -1%, LmPK inhibitor -7% and FBPA Giardia inh -12%.
Screening Cc1cc(C)nc(NC(=S)NC(=O)c2ccccc2)n1 returned AMA1 RON2 block 38%, AmpC inh no detg -17%, AmpC detergent inconclusive, LmPK inhibitor 1% and FBPA Giardia inh inconclusive.
